From the supplement of paper PMC10849652
Of roughly 7,900 targets only a part is listed; those with a hit were picked by preference. About 0.6% of all pairs of compound and target were hits. Values without a mark were called inactive.

Tests used:
Experiment in all cases: log2 fold change, soluble protein after heating vs DMSO (PISA); higher = thermal stabilisation; K562 cells, 10 uM, 30 min; active = over 0.2 and 3.5 SD of the protein, either way, in both replicates (recomputed)
saracatinib = compound: CN1CCN(CCOc2cc(OC3CCOCC3)c3c(Nc4c(Cl)ccc5c4OCO5)ncnc3c2)CC1 [saracatinib]
Method in brief: (§1)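 For each measurement, 10 μM compound was applied for 30 min to K562 cells at 2×10^6 cells/mL. Aliquots were heated for 3 min across 48°C-58°C, pooled, and extracted in PBS with 0.5% NP-40 at 4°C; the supernatant after 21,000xg for 90 min was soluble protein. This was quantified by TMTpro 16plex LC-MS/MS with channel sums equalised, and thermal stability was reported relative to control samples from duplicates, on a log2 fold-change scale.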

sotrastaurin = compound: CN1CCN(c2nc(C3=C(c4c[nH]c5ccccc45)C(=O)NC3=O)c3ccccc3n2)CC1 [sotrastaurin]
Method in brief: as §1

alvocidib = compound: CN1CC[C@H](c2c(O)cc(O)c3c(=O)cc(-c4ccccc4Cl)oc23)[C@H](O)C1 [alvocidib]
Method in brief: as §1

Tubastatin A = compound: CN1CCc2c(c3ccccc3n2Cc2ccc(C(=O)NO)cc2)C1 [Tubastatin A]
Method in brief: as §1

[1] = compound: CNC(=O)C1=CC=CC=C1NC2=NC(=NC=C2Cl)NC3=C(C=C(C=C3)N4CCOCC4)OC
Method in brief: as §1

defactinib = compound: CNC(=O)c1ccc(Nc2ncc(C(F)(F)F)c(NCc3nccnc3N(C)S(C)(=O)=O)n2)cc1 [defactinib]
Method in brief: as §1

rucaparib = compound: CNCc1ccc(-c2[nH]c3cc(F)cc4c3c2CCNC4=O)cc1 [rucaparib]
Method in brief: as §1

[2] = compound: CNc1nc(-c2ccc3c(N)n[nH]c3c2)cc(N2C[C@@H](C(=O)NC3CCCCC3)CC[C@H]2C)n1
Method in brief: as §1

encorafenib = compound: COC(=O)N[C@@H](C)CNc1nccc(-c2cn(C(C)C)nc2-c2cc(Cl)cc(NS(C)(=O)=O)c2F)n1 [encorafenib]
Method in brief: as §1

[3] = compound: COC(=O)[C@H](CCSC)NC(=O)C1=C(C=C(C=C1)NC[C@H](CS)N)C2=CC=CC=C2
Method in brief: as §1

Sequence of UniProt Q8IWX8 (Q8IWX8 whole entry, looked up): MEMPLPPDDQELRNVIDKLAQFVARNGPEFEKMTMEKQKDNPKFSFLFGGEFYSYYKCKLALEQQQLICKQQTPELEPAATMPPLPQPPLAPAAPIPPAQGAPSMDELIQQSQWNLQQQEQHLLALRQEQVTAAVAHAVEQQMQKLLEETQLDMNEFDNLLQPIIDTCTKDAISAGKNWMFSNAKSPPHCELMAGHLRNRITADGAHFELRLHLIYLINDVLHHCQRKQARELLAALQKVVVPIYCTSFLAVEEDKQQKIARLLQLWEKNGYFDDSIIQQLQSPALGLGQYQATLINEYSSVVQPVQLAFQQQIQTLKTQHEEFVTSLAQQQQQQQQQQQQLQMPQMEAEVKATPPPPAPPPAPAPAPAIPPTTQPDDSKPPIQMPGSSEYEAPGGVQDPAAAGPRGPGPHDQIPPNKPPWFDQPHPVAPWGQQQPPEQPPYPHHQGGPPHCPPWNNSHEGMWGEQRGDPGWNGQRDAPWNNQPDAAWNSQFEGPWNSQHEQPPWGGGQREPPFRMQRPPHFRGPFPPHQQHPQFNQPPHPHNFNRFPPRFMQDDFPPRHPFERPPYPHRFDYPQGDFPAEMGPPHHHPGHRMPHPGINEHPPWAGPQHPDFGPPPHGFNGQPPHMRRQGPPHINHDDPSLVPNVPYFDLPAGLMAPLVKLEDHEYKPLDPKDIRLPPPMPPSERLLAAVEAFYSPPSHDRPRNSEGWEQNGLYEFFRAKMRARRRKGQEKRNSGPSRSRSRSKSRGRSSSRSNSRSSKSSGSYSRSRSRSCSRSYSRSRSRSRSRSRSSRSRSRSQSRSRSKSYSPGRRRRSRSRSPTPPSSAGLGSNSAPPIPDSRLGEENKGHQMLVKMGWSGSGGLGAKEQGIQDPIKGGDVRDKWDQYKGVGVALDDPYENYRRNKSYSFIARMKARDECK
Sequence of UniProt P09497 (P09497 whole entry, looked up): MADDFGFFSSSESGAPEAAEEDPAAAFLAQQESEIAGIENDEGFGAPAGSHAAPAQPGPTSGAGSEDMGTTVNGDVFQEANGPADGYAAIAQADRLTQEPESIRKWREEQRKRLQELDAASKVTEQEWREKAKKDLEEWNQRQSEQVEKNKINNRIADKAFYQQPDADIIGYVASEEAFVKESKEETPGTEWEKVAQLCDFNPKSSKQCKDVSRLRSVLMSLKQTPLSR
Sequence of UniProt Q01459 (Q01459 whole entry, looked up): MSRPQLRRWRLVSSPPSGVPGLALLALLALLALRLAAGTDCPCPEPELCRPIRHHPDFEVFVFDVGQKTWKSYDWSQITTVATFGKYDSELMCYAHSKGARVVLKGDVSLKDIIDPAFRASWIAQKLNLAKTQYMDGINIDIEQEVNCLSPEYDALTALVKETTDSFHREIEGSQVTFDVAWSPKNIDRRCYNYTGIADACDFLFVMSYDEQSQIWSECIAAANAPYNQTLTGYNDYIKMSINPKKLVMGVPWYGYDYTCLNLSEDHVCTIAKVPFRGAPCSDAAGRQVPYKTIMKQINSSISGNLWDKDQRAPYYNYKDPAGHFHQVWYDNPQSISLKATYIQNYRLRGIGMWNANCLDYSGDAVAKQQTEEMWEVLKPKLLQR
Sequence of UniProt Q6P5X5 (Q6P5X5 whole entry, looked up): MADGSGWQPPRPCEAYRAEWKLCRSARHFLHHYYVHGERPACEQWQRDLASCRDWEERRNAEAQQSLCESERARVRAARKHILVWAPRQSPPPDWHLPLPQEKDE
Sequence of UniProt P48730 (P48730 whole entry, looked up): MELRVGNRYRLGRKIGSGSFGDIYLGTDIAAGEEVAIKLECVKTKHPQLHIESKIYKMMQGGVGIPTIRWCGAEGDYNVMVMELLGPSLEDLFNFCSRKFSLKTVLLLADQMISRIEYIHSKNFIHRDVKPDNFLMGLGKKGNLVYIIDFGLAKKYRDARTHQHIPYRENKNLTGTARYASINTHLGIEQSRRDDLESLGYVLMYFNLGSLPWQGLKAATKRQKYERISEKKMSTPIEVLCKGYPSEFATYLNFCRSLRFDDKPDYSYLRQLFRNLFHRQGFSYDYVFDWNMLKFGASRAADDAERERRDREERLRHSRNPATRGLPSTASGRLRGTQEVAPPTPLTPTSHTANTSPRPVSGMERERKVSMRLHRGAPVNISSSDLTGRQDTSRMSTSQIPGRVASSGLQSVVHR
Sequence of UniProt Q86X83 (Q86X83 whole entry, looked up): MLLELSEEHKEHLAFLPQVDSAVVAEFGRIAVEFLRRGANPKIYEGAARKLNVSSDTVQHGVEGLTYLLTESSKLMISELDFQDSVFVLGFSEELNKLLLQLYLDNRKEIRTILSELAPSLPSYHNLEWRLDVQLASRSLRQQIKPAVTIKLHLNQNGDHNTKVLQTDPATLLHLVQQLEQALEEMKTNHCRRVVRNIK
Sequence of UniProt Q6ZU80 (Q6ZU80 whole entry, looked up): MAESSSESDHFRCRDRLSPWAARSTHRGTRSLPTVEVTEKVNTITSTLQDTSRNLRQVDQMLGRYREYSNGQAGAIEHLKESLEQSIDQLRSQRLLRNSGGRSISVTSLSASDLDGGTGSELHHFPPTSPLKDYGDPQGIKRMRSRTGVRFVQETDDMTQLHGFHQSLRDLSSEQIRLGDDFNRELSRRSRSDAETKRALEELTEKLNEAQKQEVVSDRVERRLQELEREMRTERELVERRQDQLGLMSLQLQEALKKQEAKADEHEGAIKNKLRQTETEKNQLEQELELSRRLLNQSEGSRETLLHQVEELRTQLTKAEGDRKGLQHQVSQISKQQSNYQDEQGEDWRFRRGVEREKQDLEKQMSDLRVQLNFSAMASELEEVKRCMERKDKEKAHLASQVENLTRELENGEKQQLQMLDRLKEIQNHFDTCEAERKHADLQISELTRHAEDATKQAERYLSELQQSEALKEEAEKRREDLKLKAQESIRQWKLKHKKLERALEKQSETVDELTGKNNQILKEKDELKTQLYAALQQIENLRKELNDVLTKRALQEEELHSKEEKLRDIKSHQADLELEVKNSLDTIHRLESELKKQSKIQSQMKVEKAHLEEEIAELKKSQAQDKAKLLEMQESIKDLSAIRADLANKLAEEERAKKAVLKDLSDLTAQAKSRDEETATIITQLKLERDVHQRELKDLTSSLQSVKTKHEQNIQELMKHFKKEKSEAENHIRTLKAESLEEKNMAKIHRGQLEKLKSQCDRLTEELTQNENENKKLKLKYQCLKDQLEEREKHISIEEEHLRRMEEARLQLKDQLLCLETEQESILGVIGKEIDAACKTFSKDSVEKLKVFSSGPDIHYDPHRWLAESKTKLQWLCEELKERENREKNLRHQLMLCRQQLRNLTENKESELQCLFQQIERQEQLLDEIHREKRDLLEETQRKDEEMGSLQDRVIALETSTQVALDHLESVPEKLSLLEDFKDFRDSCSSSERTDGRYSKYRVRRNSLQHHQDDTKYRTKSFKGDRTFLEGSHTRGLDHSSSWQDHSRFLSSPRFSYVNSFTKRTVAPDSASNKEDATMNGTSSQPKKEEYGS
Sequence of UniProt P46527 (P46527 whole entry, looked up): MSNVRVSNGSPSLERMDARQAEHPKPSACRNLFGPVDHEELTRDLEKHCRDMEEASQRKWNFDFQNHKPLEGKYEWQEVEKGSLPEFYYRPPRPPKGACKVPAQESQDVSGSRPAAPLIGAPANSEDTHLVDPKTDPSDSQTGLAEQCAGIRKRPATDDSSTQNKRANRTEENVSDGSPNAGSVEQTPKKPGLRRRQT
Sequence of UniProt Q6UUV9 (Q6UUV9 whole entry, looked up): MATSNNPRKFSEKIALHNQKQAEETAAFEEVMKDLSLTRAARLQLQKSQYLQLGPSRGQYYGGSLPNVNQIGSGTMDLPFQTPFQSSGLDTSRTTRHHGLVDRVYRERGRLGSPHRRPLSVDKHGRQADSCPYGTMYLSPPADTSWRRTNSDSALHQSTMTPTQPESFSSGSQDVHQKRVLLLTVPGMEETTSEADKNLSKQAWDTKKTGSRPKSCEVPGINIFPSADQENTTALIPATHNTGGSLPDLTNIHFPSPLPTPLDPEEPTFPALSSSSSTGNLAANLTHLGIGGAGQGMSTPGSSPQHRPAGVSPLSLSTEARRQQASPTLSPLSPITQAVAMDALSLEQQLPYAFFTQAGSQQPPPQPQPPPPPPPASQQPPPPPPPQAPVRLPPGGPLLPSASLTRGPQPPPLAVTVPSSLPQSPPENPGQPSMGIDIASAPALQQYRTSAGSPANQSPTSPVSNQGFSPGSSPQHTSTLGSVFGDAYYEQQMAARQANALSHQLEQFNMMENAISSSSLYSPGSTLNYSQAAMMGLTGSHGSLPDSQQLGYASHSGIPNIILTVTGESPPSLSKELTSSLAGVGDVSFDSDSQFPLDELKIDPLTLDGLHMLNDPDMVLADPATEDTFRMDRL
Sequence of UniProt O75503 (O75503 whole entry, looked up): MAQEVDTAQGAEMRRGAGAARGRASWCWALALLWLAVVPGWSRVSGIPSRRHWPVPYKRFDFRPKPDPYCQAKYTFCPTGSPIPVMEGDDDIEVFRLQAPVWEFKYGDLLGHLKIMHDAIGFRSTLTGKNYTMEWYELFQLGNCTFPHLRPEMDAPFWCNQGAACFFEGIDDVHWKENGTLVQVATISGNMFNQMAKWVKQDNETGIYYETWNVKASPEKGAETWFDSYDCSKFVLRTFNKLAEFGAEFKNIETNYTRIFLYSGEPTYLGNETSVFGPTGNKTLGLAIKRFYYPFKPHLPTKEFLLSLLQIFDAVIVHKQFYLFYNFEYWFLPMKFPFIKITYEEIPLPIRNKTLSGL
Sequence of UniProt P61024 (P61024 whole entry, looked up): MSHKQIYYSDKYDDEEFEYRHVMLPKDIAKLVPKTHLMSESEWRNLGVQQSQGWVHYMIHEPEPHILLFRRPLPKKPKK
Sequence of UniProt Q14061 (Q14061 whole entry, looked up): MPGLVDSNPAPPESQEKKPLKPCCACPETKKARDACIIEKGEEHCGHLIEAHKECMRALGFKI
Sequence of UniProt P51636 (P51636 whole entry, looked up): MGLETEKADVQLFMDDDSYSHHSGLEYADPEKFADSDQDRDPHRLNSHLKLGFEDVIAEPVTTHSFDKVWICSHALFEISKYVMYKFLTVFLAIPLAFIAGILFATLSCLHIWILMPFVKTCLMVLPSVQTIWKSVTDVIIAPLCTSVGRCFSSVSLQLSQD

| Target | log2 fold change (saracatinib) | log2 fold change (sotrastaurin) | log2 fold change (alvocidib) | log2 fold change (Tubastatin A) | log2 fold change [1] | log2 fold change (defactinib) | log2 fold change (rucaparib) | log2 fold change [2] | log2 fold change (encorafenib) | log2 fold change [3] |
| --- | --- | --- | --- | --- | --- | --- | --- | --- | --- | --- |
| CSNK1D (UniProt P48730) | -0.047 | -0.038 | 0.063 | 0.039 | 0.111 | 0.045 | 0.032 | -0.038 | 0.06 | -0.012 |
| CKS1B (UniProt P61024) | 0.06 | 0.059 | -0.067 | -0.045 | -0.01 | -0.054 | -0.047 | -0.057 | 0.01 | -0.1 |
| COMMD2 (UniProt Q86X83) | -0.17 | 0.043 | -0.078 | 0.179 | 0.411 (active) | -0.088 | 0.034 | 0.039 | -0.005 | 0.012 |
| CLTB (UniProt P09497) | 0.064 | 0.017 | 0.078 | -0.019 | -0.034 | 0.063 | -0.039 | -0.009 | -0.014 | 0.031 |
| CTBS (UniProt Q01459) | 0.081 | -0.245 | 0.029 | 0.038 | 0.023 | -0.082 | 0.055 | -0.132 | -0.093 | -0.038 |
| COMT (UniProt P21964) | -0.046 | 0.109 | 0.004 | 0.4 (active) | 0.008 | -0.006 | -0.018 | 0.029 | -0.039 | -0.09 |
| CDK9 isoform 2 (UniProt P50750) | -0.028 | -0.018 | 0.405 (active) | 0.01 | -0.07 | 0.03 | 0.084 | 0.036 | 0.079 | -0.091 |
| CAV2 (UniProt P51636) | -0.006 | 0.045 |  | 0.159 | -0.019 |  |  | 0.013 |  |  |
| CRTC1 isoform 2 (UniProt Q6UUV9) | -0.026 | 0.011 |  | -0.009 | -0.101 | -0.021 |  | -0.062 |  | 0.009 |
| CCNT2 (UniProt O60583) | -0.016 | -0.372 |  | 0.157 |  |  | -0.112 | 0.04 | 0.119 |  |
| COG2 (UniProt Q14746) | 0.001 | -0.32 | 0.137 | -0.08 | -0.135 |  | -0.272 | -0.085 | 0.007 |  |
| CDKN1B (UniProt P46527) | 0.29 | 0.129 | 0.256 |  | -0.247 | 0.163 |  | -0.298 |  | 0.028 |
| COX17 (UniProt Q14061) | -0.092 | -0.023 | -0.101 | -0.113 | -0.008 | -0.072 |  | 0.023 |  | 0.147 |
| C22orf39 (UniProt Q6P5X5) | 0.076 | -0.028 | 0.013 | -0.013 | 0.129 |  |  | 0.056 |  |  |
| CHERP (UniProt Q8IWX8) | 0.045 | -0.167 | -0.143 | 0.119 | -0.006 | -0.29 | 0.022 | -0.046 | 0.058 | 0.002 |
| CLN5 (UniProt O75503) | -0.283 | -0.008 | 0.01 | 0.079 | 0.032 |  |  | -0.715 |  |  |
| CEP128 (UniProt Q6ZU80) | -0.092 | -0.022 | 0.033 | 0.024 |  | 0.027 | -0.306 | -0.22 | 0.061 | 0.044 |
